# Results taken from PubChem BioAssay AID2284334 (EPA ToxCast).
# Results filed as inconclusive are left out. Active and inactive are the calls of the source. The calls were made as follows: active = hit-call score of the fitted dose curve at least 0.9, where 1 is the maximum; inconclusive = response in the unintended direction; inactive = score below 0.9.
# Biological target: human Peroxisome Proliferator-activated Receptor alpha (PPARa), PPARA (gene 5465) (UniProt Q07869)
# Assay: ATG_hPPARa_EcoTox2: Attagene TRANS-FACTORIAL EcoTox-2 HepG2 Assay for human Peroxisome Proliferator-activated Receptor alpha (PPARa)
# Method: ATG_EcoTox2 is a cell-based, multiplexed assay created by modifying the existing Attagene TRANS-FACTORIAL system to include a panel of nuclear receptors from some or all the following species: human (Homo sapiens), african clawed frog (Xenopus laevis), rainbow trout (Oncorhynchus mykiss), japanese medaka (Oryzias latipes), and zebrafish (Danio rerio). The ECOTOX2-FACTORIAL format uses HepG2, a human liver cell line, with measurements taken at 24 hours after chemical dosing in a 24-well plate. ATG_hPPARa_EcoTox2 is one of 29 assay components calculated in the ATG_EcoTox2 assay. It is designed to make measurements of mRNA induction, a form of inducible reporter, as detected with fluorescence intensity signals by Reverse transcription polymerase chain reaction (RT-PCR) and Capillary electrophoresis technology.The assay endpoint ATG_hPPARa_EcoTox2 was analyzed in the positive analysis fitting direction relative to DMSO as the negative control and baseline of activity. Using a type of inducible reporter, measures of mRNA for gain-of-signal activity can be used to understand the reporter gene at the transcription factor-level as they relate to the gene PPARa. Furthermore, this assay endpoint can be referred to as a primary readout, because this assay has produced multiple assay endpoints where this one serves a reporter gene function. To generalize the intended target to other relatable targets, this assay endpoint is annotated to the nuclear receptor intended target family, where the subfamily is non-steroidal.
# Human liver HepG2 cells are transiently transfected with multiple reporter transcription units (MRTUs) in 6-well plates using FuGene 6 reagent (Roche; 3 ml FuGene/1 mg DNA). The MRTU constructs are regulated by a cis-regulating element (promoter). Each RTU expresses a GAL4-UAS that regulates the transcription of a nearby target reporter gene sequence. A major difference between the CIS and TRANS system is that in CIS activities of endogenous TFs are measured, whereas the TRANS assay evaluates changes in activities of exogenous, chimeric NR-Gal4 proteins. […] At the end of 24 hour incubation, total RNA was isolated using TriZol reagent (Invitrogen). The isolated RNA is then reverse-transcribed using oligo(dT) primer and Mo-MLV reverse transcriptase (Invitrogen) with DNAse I (Ambion) treatment for 30 min. The one-tenth of the produced cDNA was amplified by PCR using Taq DNA polymerase (Invitrogen) and two reporter sequence-specific primers. The PCR products were fluorescently labeled by primer extension with 6-arboxyfluorescein (6-FAM) 5'-labeled reporter sequence-specific primer (2 min at 95 C, 20 s at 68 C and 10 min at 72 C) and these products were digested with 5U of HpaI (New England Biolabs) for 2h at 37 C. The fragments were purified using Qiaquick PCR columns (Qiagen), analyzed on an ABI 3130xL genetic analyzer (Applied Biosystems) with peak positions identified by using a set of X-rhodamine (ROX)-labeled MapMarker1000 molecular weight standards (BioVentures). The raw capillary electrophoresis data was processed using Attagraph software (Attagene).
# Chain of human Peroxisome Proliferator-activated Receptor alpha (PPARa), PPARA (gene 5465) (Q07869 whole entry, looked up): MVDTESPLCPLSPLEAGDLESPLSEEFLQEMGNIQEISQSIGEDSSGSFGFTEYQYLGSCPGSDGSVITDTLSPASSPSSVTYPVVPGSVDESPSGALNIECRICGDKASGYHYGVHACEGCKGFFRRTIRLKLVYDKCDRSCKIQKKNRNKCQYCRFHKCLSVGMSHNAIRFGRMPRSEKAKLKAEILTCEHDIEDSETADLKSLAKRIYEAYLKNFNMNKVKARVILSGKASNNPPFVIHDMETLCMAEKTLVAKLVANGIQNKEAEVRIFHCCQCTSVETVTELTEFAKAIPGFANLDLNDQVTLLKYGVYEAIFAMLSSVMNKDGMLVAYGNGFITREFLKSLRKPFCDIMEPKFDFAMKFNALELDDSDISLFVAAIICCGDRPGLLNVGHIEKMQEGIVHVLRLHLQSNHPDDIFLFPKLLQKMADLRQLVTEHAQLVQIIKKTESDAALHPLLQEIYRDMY
SMILES,outcome,AC50
C[C@]12C=CC(=O)C=C1CC[C@@H]1[C@@H]2C(=O)C[C@@]2(C)[C@H]1CC[C@]2(O)C(=O)CO,inactive,–
CC(c1cc2ccccc2s1)N(O)C(N)=O (stereo not given),inactive,–
C[C@@H]1C[C@H]2[C@@H]3CCC4=CC(=O)C=C[C@]4(C)[C@@]3(F)[C@@H](O)C[C@]2(C)[C@@]1(O)C(=O)COP(=O)(O)O,inactive,–
CC(C)(Oc1ccc(Cl)cc1)C(=O)O,–,17.1 µM (active)
CC(C)(Oc1ccc(C2CC2(Cl)Cl)cc1)C(=O)O (stereo not given),–,0.984 µM (active)
